Measurements from PMC7862700, “An all-to-all approach to the identification of sequence-specific readers for epigenetic DNA modifications on cytosine”.

Assays:
Assay in all cases: DAPPL (digital affinity profiling via proximity ligation, sequencing); 10 mM Tris-HCl pH 7.5, 50 mM NaCl, 1 mM DTT, 4% glycerol, room temperature, 30 min; GST-TFs on glutathione beads, 16-mer random dsDNA library, 0.1% formaldehyde crosslink after washing; high values mean tight binding
FLI1 = target: T1, FLI1 (Homo sapiens, UniProt Q01543 1-452); conditions: protein: recombinant; tags: N-terminal GST; dsDNA, one strand shown
T1 sequence: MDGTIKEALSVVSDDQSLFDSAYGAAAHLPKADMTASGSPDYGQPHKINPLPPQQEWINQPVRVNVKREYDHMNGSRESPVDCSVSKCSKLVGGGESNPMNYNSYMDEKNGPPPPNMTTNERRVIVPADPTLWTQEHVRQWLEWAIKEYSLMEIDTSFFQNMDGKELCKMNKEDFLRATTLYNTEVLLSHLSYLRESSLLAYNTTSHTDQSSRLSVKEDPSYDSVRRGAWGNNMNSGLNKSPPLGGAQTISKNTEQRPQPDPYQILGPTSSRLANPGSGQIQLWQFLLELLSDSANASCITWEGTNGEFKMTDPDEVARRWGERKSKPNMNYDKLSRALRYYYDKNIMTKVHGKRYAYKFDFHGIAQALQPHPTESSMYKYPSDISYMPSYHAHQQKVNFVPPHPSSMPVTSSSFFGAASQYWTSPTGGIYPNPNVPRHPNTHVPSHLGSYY
How it was run: (§1)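 GST fusions of human transcription factors were expressed in yeast and captured with glutathione beads. Once given DNA barcodes and pooled alongside a tag-only sample, they were incubated for 30 min at room temperature with 200 nmole of a random double-stranded 16-mer DNA library in Tris/NaCl/DTT/glycerol buffer, then washed, crosslinked (0.1% formaldehyde), proximity-ligated, PCR-amplified and sequenced on an Illumina NextSeq500. The binding signal of each hexamer is its read frequency for a factor divided by its frequency for the tag-only sample.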

ELK1 = target: T2, ELK1 (Homo sapiens, UniProt P19419 1-428); conditions: protein: recombinant; tags: N-terminal GST; dsDNA, one strand shown
T2 sequence: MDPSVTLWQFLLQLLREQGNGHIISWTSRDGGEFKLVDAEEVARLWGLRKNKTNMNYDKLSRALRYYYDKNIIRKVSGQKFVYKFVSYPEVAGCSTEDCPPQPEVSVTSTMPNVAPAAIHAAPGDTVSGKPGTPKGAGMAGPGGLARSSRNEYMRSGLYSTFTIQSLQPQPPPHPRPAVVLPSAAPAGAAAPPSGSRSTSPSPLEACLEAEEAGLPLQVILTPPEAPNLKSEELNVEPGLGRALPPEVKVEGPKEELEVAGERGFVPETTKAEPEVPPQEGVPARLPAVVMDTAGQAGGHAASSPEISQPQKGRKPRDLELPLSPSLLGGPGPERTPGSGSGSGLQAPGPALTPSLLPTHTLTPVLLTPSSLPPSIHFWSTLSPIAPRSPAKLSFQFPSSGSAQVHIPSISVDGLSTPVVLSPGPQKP
How it was run: as §1

GABPA = target: T3, GABPA (Homo sapiens, UniProt Q06546 1-454); conditions: protein: recombinant; tags: N-terminal GST; dsDNA, one strand shown
T3 sequence: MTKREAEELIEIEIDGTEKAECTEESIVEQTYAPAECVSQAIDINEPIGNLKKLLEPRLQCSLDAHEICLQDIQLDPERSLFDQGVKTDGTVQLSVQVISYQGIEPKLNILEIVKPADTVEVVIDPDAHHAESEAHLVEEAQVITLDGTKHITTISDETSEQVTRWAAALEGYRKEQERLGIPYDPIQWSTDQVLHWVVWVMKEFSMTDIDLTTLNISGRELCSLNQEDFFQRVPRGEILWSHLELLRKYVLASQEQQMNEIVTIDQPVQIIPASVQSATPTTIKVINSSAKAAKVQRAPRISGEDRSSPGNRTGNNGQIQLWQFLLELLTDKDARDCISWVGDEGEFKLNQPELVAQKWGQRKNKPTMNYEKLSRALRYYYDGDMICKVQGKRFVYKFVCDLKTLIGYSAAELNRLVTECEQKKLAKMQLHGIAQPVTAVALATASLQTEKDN
How it was run: as §1

ERG = target: T4, ERG (Homo sapiens, UniProt P11308 1-479); conditions: protein: recombinant; tags: N-terminal GST; dsDNA, one strand shown
T4 sequence: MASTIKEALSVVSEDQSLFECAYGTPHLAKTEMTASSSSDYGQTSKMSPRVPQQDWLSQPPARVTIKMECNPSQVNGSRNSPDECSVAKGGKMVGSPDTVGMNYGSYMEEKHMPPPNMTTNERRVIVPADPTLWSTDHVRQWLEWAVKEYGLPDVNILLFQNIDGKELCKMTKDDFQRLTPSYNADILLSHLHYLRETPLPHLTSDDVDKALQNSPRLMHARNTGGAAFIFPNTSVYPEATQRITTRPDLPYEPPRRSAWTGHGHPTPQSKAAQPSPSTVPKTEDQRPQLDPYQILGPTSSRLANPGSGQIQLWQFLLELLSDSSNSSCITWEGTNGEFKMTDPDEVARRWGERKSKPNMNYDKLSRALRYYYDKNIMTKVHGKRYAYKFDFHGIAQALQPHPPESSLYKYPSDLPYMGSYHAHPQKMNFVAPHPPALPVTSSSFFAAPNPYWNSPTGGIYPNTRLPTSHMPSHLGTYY
How it was run: as §1

ELF1 = ELF1 (Homo sapiens, UniProt P32519 1-619); conditions: protein: recombinant; tags: N-terminal GST; dsDNA, one strand shown
Sequence of ELF1 (P32519 whole entry): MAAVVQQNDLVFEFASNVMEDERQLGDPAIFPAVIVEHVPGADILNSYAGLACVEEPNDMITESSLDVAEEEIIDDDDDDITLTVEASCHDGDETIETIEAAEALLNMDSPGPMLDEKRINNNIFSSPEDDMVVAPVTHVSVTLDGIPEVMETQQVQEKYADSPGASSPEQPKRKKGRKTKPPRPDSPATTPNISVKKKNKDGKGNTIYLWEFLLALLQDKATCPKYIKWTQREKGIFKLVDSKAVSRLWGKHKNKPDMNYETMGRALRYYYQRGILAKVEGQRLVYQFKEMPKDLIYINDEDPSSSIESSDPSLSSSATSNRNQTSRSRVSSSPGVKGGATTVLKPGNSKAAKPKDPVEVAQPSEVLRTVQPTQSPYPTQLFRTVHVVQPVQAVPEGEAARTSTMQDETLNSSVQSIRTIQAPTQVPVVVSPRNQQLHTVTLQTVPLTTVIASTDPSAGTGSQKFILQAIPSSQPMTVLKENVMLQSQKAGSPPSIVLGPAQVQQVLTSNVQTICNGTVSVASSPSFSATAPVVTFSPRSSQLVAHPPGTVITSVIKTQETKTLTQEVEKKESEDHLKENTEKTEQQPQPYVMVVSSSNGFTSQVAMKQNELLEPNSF
How it was run: as §1

EHF = target: T5, EHF (Homo sapiens, UniProt Q9NZC4 1-300); conditions: protein: recombinant; tags: N-terminal GST; dsDNA, one strand shown
T5 sequence: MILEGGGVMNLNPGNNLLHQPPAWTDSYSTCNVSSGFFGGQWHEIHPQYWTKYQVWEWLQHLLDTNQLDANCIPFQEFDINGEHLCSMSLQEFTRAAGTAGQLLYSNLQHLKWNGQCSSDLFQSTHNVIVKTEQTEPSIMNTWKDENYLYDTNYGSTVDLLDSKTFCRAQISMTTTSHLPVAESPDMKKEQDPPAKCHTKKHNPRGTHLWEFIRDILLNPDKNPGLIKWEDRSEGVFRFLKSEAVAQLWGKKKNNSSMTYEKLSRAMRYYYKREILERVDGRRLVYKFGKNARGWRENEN
How it was run: as §1

SPI1 = SPI1 (Homo sapiens, UniProt P17947 1-270); conditions: protein: recombinant; tags: N-terminal GST; dsDNA, one strand shown
How it was run: as §1

SPIB = SPIB (Homo sapiens, UniProt Q01892 1-262); conditions: protein: recombinant; tags: N-terminal GST; dsDNA, one strand shown
Sequence of SPIB (Q01892 whole entry): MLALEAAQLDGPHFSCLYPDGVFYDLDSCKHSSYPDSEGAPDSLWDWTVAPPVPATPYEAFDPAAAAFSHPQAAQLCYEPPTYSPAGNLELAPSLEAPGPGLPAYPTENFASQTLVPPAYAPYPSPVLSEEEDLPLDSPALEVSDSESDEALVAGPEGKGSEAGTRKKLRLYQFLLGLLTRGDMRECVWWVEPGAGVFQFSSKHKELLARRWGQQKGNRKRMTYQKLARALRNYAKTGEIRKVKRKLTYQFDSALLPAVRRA
How it was run: as §1

ELK3 = target: T6, ELK3 (Homo sapiens, UniProt P41970 1-407); conditions: protein: recombinant; tags: N-terminal GST; dsDNA, one strand shown
T6 sequence: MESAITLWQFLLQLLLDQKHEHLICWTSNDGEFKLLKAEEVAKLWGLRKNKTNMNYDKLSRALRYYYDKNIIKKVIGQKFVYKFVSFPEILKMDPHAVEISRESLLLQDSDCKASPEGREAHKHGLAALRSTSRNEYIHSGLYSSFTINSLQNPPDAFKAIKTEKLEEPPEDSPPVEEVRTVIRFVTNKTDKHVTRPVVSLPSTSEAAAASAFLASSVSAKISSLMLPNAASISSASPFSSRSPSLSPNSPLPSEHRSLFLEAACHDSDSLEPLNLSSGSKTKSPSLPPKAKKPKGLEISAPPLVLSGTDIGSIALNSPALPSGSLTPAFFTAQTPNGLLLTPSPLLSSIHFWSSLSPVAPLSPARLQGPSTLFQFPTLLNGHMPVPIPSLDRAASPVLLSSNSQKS
How it was run: as §1

FEV = target: T7, FEV (Homo sapiens, UniProt Q99581 1-238); conditions: protein: recombinant; tags: N-terminal GST; dsDNA, one strand shown
T7 sequence: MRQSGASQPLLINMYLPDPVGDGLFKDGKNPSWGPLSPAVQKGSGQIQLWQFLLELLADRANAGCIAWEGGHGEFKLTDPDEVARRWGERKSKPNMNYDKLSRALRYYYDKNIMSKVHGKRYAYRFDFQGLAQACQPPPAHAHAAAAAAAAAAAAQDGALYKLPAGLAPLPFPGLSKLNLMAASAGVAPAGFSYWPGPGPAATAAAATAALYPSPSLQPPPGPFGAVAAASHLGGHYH
How it was run: as §1

ETV5 = ETV5 (Homo sapiens, UniProt P41161 1-510); conditions: protein: recombinant; tags: N-terminal GST; dsDNA, one strand shown
Sequence of ETV5 (P41161 whole entry): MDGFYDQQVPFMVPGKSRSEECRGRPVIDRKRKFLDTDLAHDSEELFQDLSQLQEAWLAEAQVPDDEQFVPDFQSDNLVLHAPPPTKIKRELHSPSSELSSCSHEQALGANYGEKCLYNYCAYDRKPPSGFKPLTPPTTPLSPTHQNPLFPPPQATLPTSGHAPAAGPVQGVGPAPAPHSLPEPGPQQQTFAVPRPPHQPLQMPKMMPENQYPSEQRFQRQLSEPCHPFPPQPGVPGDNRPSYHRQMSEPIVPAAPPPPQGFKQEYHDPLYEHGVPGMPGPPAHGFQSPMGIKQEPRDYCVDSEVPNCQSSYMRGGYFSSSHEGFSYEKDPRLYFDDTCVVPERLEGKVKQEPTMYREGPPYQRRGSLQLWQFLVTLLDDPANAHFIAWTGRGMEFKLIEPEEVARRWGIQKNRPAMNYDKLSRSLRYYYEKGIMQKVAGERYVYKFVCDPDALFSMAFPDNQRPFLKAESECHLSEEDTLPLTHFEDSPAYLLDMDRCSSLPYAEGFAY
How it was run: as §1

HSF1 = HSF1 (Homo sapiens, UniProt Q00613 1-529); conditions: protein: recombinant; tags: N-terminal GST; chain copies: 3; dsDNA, one strand shown
Sequence of HSF1 (Q00613 whole entry): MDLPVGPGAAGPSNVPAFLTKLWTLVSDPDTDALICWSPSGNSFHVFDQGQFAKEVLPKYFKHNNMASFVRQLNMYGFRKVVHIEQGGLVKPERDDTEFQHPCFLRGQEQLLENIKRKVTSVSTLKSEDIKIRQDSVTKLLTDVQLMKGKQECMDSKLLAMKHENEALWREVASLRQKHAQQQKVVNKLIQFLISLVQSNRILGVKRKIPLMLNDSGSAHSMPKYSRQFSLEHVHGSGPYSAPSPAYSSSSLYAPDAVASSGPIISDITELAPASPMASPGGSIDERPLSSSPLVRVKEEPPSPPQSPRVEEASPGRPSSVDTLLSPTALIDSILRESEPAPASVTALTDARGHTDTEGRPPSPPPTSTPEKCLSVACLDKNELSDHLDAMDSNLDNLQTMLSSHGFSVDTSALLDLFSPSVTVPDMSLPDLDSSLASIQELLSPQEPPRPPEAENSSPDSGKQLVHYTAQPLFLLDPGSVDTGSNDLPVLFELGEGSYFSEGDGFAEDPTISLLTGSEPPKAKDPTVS
How it was run: as §1

SPIC = target: T8, SPIC (Homo sapiens, UniProt Q8N5J4 1-248); conditions: protein: recombinant; tags: N-terminal GST; dsDNA, one strand shown
T8 sequence: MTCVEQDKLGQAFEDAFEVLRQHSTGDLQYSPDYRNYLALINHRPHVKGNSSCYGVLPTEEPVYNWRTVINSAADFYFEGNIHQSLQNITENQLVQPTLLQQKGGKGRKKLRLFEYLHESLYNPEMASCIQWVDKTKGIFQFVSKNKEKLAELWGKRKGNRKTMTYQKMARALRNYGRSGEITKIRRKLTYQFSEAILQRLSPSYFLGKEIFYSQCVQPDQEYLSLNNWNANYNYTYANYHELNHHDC
How it was run: as §1

ELF4 = ELF4 (Homo sapiens, UniProt Q99607 1-663); conditions: protein: recombinant; tags: N-terminal GST; dsDNA, one strand shown
Sequence of ELF4 (Q99607 whole entry): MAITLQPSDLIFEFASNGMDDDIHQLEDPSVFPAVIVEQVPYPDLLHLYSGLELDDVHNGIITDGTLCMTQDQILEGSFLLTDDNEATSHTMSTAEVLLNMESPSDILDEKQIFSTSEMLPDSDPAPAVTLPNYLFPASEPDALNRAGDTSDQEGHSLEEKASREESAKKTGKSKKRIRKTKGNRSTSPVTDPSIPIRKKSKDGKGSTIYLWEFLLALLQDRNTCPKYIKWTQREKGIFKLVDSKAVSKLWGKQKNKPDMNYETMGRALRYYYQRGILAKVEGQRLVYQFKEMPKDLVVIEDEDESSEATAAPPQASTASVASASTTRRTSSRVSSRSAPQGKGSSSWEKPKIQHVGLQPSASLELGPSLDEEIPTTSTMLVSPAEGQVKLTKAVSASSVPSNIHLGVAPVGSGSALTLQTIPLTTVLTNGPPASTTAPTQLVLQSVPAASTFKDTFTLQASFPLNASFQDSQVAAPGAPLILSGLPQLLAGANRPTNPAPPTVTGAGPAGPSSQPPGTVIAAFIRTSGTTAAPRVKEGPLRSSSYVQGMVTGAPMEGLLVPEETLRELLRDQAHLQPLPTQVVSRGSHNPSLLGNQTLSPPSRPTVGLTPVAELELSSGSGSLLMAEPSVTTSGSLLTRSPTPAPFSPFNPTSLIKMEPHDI
How it was run: as §1

ELK4 = target: T9, ELK4 (Homo sapiens, UniProt P28324-2 1-405); conditions: protein: recombinant; tags: N-terminal GST; dsDNA, one strand shown
T9 sequence: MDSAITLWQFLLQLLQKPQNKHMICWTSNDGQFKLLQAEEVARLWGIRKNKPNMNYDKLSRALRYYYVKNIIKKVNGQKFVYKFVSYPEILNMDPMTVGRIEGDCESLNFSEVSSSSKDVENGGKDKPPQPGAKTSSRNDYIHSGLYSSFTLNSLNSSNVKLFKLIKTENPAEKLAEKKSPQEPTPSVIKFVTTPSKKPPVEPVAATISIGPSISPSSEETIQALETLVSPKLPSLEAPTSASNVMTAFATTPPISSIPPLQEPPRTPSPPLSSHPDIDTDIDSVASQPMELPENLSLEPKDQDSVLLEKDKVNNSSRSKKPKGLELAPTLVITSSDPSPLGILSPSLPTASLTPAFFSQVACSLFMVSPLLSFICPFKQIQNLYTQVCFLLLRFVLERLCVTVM
How it was run: as §1

ETV2 = target: T10, ETV2 (Homo sapiens, UniProt O00321 1-342); conditions: protein: recombinant; tags: N-terminal GST; dsDNA, one strand shown
T10 sequence: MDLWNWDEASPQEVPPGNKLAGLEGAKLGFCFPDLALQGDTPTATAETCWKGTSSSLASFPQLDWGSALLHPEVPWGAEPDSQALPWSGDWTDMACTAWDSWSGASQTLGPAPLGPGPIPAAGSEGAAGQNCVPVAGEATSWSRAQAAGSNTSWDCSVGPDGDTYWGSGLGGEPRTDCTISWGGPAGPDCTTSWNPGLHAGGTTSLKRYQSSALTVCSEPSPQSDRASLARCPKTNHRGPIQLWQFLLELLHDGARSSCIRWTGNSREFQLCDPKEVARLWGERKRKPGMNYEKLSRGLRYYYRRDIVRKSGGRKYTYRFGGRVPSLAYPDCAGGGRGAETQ
How it was run: as §1

ELF3 = target: T11, ELF3 (Homo sapiens, UniProt P78545 1-371); conditions: protein: recombinant; tags: N-terminal GST; dsDNA, one strand shown
T11 sequence: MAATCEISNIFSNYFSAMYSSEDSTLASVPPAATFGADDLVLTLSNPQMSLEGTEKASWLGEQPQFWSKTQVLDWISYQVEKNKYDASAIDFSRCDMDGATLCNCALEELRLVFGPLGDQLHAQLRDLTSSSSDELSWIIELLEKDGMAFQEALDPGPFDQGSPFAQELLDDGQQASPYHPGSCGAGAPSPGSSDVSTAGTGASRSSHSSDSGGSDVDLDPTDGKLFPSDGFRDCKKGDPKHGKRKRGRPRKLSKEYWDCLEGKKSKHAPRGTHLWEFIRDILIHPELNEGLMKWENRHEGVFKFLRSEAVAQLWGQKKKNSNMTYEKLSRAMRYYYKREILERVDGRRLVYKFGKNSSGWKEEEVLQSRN
How it was run: as §1

CRX = CRX (Homo sapiens, UniProt O43186 1-299); conditions: protein: recombinant; tags: N-terminal GST; dsDNA, one strand shown
Sequence of CRX (O43186 whole entry): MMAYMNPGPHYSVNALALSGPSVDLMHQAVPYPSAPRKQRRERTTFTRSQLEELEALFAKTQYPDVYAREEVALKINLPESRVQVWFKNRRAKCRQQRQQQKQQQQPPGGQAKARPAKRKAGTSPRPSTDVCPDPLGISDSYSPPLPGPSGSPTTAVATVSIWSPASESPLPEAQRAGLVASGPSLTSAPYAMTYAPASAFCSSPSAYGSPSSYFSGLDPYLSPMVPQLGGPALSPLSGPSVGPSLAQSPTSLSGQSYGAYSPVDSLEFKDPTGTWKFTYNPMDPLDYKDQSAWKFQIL
How it was run: as §1

ETV1 = ETV1 (Homo sapiens, UniProt P50549 1-477); conditions: protein: recombinant; tags: N-terminal GST; dsDNA, one strand shown
Sequence of ETV1 (P50549 whole entry): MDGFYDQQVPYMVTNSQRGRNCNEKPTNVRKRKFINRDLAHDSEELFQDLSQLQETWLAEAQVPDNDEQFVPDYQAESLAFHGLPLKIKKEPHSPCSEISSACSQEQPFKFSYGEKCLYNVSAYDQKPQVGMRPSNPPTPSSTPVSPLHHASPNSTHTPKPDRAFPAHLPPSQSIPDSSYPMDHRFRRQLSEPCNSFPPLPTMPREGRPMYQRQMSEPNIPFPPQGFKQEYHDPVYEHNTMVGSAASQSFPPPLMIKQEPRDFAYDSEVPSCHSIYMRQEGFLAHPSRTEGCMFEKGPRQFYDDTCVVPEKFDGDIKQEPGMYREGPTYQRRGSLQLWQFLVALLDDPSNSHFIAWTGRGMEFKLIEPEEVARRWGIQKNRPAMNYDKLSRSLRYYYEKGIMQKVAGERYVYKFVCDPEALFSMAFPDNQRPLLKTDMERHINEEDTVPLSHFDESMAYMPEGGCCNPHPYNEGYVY
How it was run: as §1

## GCCTTC
FLI1
  binding signal: 1.41 fold enrichment (6-mer frequency, TF over GST control)
ELK1
  binding signal: 1.51 fold enrichment (6-mer frequency, TF over GST control)
GABPA
  binding signal: 1.54 fold enrichment (6-mer frequency, TF over GST control)
ERG
  binding signal: 1.52 fold enrichment (6-mer frequency, TF over GST control)
ELF1
  binding signal: 1.58 fold enrichment (6-mer frequency, TF over GST control)
EHF
  binding signal: 1.43 fold enrichment (6-mer frequency, TF over GST control)
SPI1
  binding signal: 1.39 fold enrichment (6-mer frequency, TF over GST control)
SPIB
  binding signal: 1.54 fold enrichment (6-mer frequency, TF over GST control)
ELK3
  binding signal: 1.52 fold enrichment (6-mer frequency, TF over GST control)
FEV
  binding signal: 1.57 fold enrichment (6-mer frequency, TF over GST control)
ETV5
  binding signal: 1.56 fold enrichment (6-mer frequency, TF over GST control)
HSF1
  binding signal: 1.49 fold enrichment (6-mer frequency, TF over GST control)
SPIC
  binding signal: 1.71 fold enrichment (6-mer frequency, TF over GST control)
ELF4
  binding signal: 1.6 fold enrichment (6-mer frequency, TF over GST control)
ELK4
  binding signal: 1.64 fold enrichment (6-mer frequency, TF over GST control)
ETV2
  binding signal: 1.63 fold enrichment (6-mer frequency, TF over GST control)
ELF3
  binding signal: 1.41 fold enrichment (6-mer frequency, TF over GST control)
CRX
  binding signal: 1.2 fold enrichment (6-mer frequency, TF over GST control)
ETV1
  binding signal: 1.66 fold enrichment (6-mer frequency, TF over GST control)
